Experimental data from PubChem BioAssay (NCI).
This is part of a sample that, as a whole, favours compounds with a hit. Of some 79,000 tested, about 15% had one in any assay. Unmarked numbers belong to inactive results. Activity calls are given as the source filed them. Cut-off read from the data, not from the text of the source: active = growth inhibition above about 70%; inactive = the rest.

How the values were obtained:
[1] = NCI Yeast Anticancer Drug Screen. Data for the rad50 strain (AID 155);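 note: 0% = growth of vehicle-only cultures of the same strain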; details: S. cerevisiae rad50 strain growth inhibition, active compounds read high
Outline: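 DNA repair mutant yeast, compound exposure, growth read-out; inhibition is taken relative to vehicle.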

[2] = NCI Yeast Anticancer Drug Screen. Data for the mec2-1 strain (AID 157); details: S. cerevisiae mec2-1 strain, active compounds read high
Outline: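 Yeast mec2-1 mutant treated with compound. Readout: growth inhibition vs vehicle controls.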

[3] = NCI Yeast Anticancer Drug Screen. Data for the sgs1 mgt1 strain (AID 161);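 note: 0% = growth of cultures given vehicle only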; details: S. cerevisiae sgs1 mgt1 strain, active compounds read high
Outline: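 Genetically altered yeast, compound exposure, growth inhibition relative to vehicle.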

[4] = NCI Yeast Anticancer Drug Screen. Data for the cln2 rad14 strain (AID 165);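 note: 0% = growth equal to vehicle treated cultures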; details: S. cerevisiae cln2 rad14 strain, active compounds read high
Outline: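 cln2 rad14 yeast strain; compound exposure; growth inhibition read vs vehicle controls.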

[5] = NCI Yeast Anticancer Drug Screen. Data for the bub3 strain (AID 167); details: S. cerevisiae bub3 mutant strain, active compounds read high
Outline: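 In this screen, a yeast mutant lacking normal mitotic checkpoint function is challenged with compound. Relative growth versus vehicle gives the inhibition value.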

[6] = NCI Yeast Anticancer Drug Screen. Data for the mlh1 rad18 strain (AID 175); details: S. cerevisiae mlh1 rad18 strain growth inhibition, active compounds read high
Outline: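 Yeast w/ defined DNA-repair lesions; compound exposure; growth vs vehicle controls → % inhibition.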

[7] = at 5.0 µM (retest, dose inferred, filed as 0.5)
[8] = at 50.0 µM (retest, dose inferred, filed as 5.0)

Structure (SMILES)	growth inhibition [1, 7]	growth inhibition [1, 8]	growth inhibition ([1]; at 50.0 µM)	growth inhibition [2, 7]	growth inhibition [2, 8]	growth inhibition ([2]; at 50.0 µM)	growth inhibition [3, 7]	growth inhibition [3, 8]	growth inhibition ([3]; at 50.0 µM)	growth inhibition [4, 7]	growth inhibition [4, 8]	growth inhibition ([4]; at 50.0 µM)	growth inhibition [5, 7]	growth inhibition [5, 8]	growth inhibition ([5]; at 50.0 µM)	growth inhibition [6, 7]	growth inhibition [6, 8]	growth inhibition ([6]; at 50.0 µM)
O=[N+]([O-])c1cc(Cl)ccc1S(=O)(=O)c1ccccc1	-19%	75% (active)	77.2% (active)	-31%	30%	62.1%	-7%	57%	78.8% (active)	22%	40%	47.5%	-13%	79% (active)	76.6% (active)	-25%	75% (active)	79.7% (active)
COc1cc(C2C(C(=O)O)=C(C)Oc3cc4c(cc32)OCO4)cc(OC)c1OC (stereo not given)	91% (active)	90% (active)	94.2% (active)	70% (active)	88% (active)	92.8% (active)	77% (active)	93% (active)	97% (active)	82% (active)	91% (active)	88.8% (active)	86% (active)	87% (active)	48.5%	68%	85% (active)	97.8% (active)
CC1CCCCC12C(C#N)(C#N)C2(C#N)C#N (stereo not given)	22%	90% (active)	99.2% (active)	30%	97% (active)	99.3% (active)	33%	97% (active)	99.5% (active)	8%	89% (active)	99.2% (active)	43%	97% (active)	99.4% (active)	41%	98% (active)	99.3% (active)
C1=C(c2ccccc2)CCc2ccccc21	1%	14%	12.7%	5%	-1%	-11.5%	5%	14%	-1.95%	0%	-14%	50.9%	-3%	3%	2.6%	-4%	3%	1.5%
COC(=O)c1ccc2ccccc2c1	5%	15%	47%	-1%	4%	28.1%	1%	4%	22.4%	2%	-4%	24.6%	5%	29%	80.2% (active)	5%	11%	34.3%
CCCCCCCCCCCCCCCCN	98% (active)	97% (active)	99% (active)	20%	99% (active)	99.4% (active)	99% (active)	98% (active)	99.2% (active)	54%	97% (active)	98.8% (active)	98% (active)	98% (active)	98.8% (active)	98% (active)	98% (active)	98.7% (active)
O=C(c1cccs1)N(C(=S)N1CCN(c2ccccn2)CC1)C1CCCCC1	4%	66%	54.5%	-8%	61%	54.8%	8%	31%	67.2%	15%	44%	38.8%	2%	31%	68.6%	8%	29%	49.6%
CCOC(=O)C1CCN(Cc2ccccc2)CC1=O (stereo not given)	61%	89% (active)	90% (active)	61%	92% (active)	91.3% (active)	68%	99% (active)	92.4% (active)	49%	100% (active)	90.2% (active)	81% (active)	98% (active)	90.7% (active)	49%	87% (active)	90.8% (active)
COc1ccc(/C=C\Cc2cc3c(cc2OCCO)OCO3)cc1	3%	92% (active)	96.7% (active)	7%	95% (active)	96.7% (active)	7%	97% (active)	97.8% (active)	1%	82% (active)	69.6%	-1%	96% (active)	85.6% (active)	-2%	97% (active)	97.2% (active)
Cc1c2cc[n+](C)cc2c(COC2OC(CO)C(O)C2O)c2c3ccccc3n(C)c12 (stereo not given)	23%	44%	65%	10%	10%	23.6%	-12%	23%	17.9%	19%	24%	18.1%	12%	14%	28.1%	13%	14%	23.2%
